The results in this text go back to PubChem BioAssay (NCI).

Test systems include SK-MEL-2 melanoma; EKVX NSCLC; SN12C renal; UO-31 renal; TK-10 renal; ACHN renal; CAKI-1 renal; A498 renal; CCRF-CEM leukemia; MOLT-4 leukemia; SR leukemia; RPMI-8226 leukemia; OVCAR-8 ovarian; OVCAR-5 ovarian; OVCAR-4 ovarian; SK-OV-3 ovarian; IGROV1 ovarian; OVCAR-3 ovarian; HS 578T breast; NCI/ADR-RES ovarian.
What all share (experiment): NCI-60 one-dose screen, 48 h (100 = growth as untreated, 0 = no growth, -100 = all killed)
Holding throughout (conditions): 10 µM unless noted

The panel holds about 83,000 compounds, 20% with a hit somewhere; the sample as a whole holds those more often.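 For each line, cells grew in 96-well plates with the test compound present at a single concentration for 48 hours.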 Values without a mark were called inactive. Active and inactive are the calls of the source. The calls were made as follows: active = growth percent below 10; inactive = the rest.

Consider `Cc1cc(C(=O)Nc2cc(Nc3ncccc3-c3ncnc4nc[nH]c34)ccc2F)cc(C(C)(C)C#N)c1`, for which the growth with SK-MEL-2 melanoma was 8.76% (active); in the experiment with EKVX NSCLC it was 56%; in the experiment on SN12C renal it was 50.6%; in the experiment on UO-31 renal it was 10.1%; in the experiment with TK-10 renal, 60.8%; in the experiment with ACHN renal, 30.5%. Also, the growth with CAKI-1 renal was 25.1%; with A498 renal, -22.8% (active); in the experiment on CCRF-CEM leukemia it was 42.4%; with MOLT-4 leukemia it was 53.2%; in the experiment on SR leukemia it was 32.1%; in the experiment on RPMI-8226 leukemia, 24%. Besides, the growth in the experiment with OVCAR-8 ovarian is 39.9%; in the experiment with OVCAR-5 ovarian, 30.3%; in the experiment on OVCAR-4 ovarian, 53.2%; in the experiment with SK-OV-3 ovarian, 87%; in the experiment on IGROV1 ovarian, 3.72% (active); in the experiment on OVCAR-3 ovarian, 52.1%. Also, the growth with HS 578T breast was 44.6%.
`O=C1/C(=C/c2ccccc2)COc2ccc(O)cc21`: the growth with SK-MEL-2 melanoma is 104%; with EKVX NSCLC it was 105%; with SN12C renal, 91.7%; in the experiment with UO-31 renal, 76.4%; with TK-10 renal it was 106%; with ACHN renal, 101%. Also, the growth in the experiment on CAKI-1 renal was 93.5%; with A498 renal, 99.5%; in the experiment on CCRF-CEM leukemia, 21.5%; with MOLT-4 leukemia, 78.6%; in the experiment on SR leukemia it was 17.6%; in the experiment on RPMI-8226 leukemia it was -16.5% (active). Further, the growth with OVCAR-8 ovarian is 95.9%; with OVCAR-5 ovarian, 104%; in the experiment on OVCAR-4 ovarian, 99.5%; with SK-OV-3 ovarian, 124%; in the experiment with IGROV1 ovarian, 105%; in the experiment with OVCAR-3 ovarian, 98.7%. The growth in the experiment on HS 578T breast is 107%.
As to `COc1ccc(S(=O)(=O)N(C)c2oc(-c3ccc(Cl)cc3)nc2C#N)cc1`, the growth in the experiment on SK-MEL-2 melanoma is 85%; in the experiment with EKVX NSCLC it was 86.8%; in the experiment on SN12C renal it was 88.4%; with UO-31 renal it was 72.2%; in the experiment with TK-10 renal, 94.3%; in the experiment on ACHN renal, 101%. In addition, the growth with CAKI-1 renal is 75.6%; in the experiment on A498 renal, 63.8%; with CCRF-CEM leukemia it was 72.2%; with MOLT-4 leukemia it was 59.4%; in the experiment on SR leukemia, 29.3%; in the experiment with RPMI-8226 leukemia it was 69.7%. Moreover, the growth with OVCAR-8 ovarian was 96%; with OVCAR-5 ovarian, 94.6%; with OVCAR-4 ovarian it was 76.4%; with SK-OV-3 ovarian it was 91.2%; with IGROV1 ovarian, 77.7%; with OVCAR-3 ovarian, 82.2%. For the same compound, the growth with HS 578T breast is 64.9%; in the experiment with NCI/ADR-RES ovarian, 58.6%.
Consider `O=C1/C(=C/c2cccc(Br)c2)COc2ccc(O)c(O)c21`, for which the growth in the experiment on SK-MEL-2 melanoma was -14.8% (active); with EKVX NSCLC, 41.9%; with SN12C renal it was -73.8% (active); with UO-31 renal, -100% (active); with TK-10 renal, 12%; with ACHN renal, -92.8% (active). Moreover, the growth in the experiment on CAKI-1 renal is -54.4% (active); with A498 renal, 112%; in the experiment with CCRF-CEM leukemia, 4.21% (active); in the experiment with MOLT-4 leukemia, 2.59% (active); in the experiment with SR leukemia, 13.6%; with RPMI-8226 leukemia it was -12.7% (active). The growth in the experiment on OVCAR-8 ovarian was 3.75% (active); in the experiment on OVCAR-5 ovarian, -31.5% (active); in the experiment with OVCAR-4 ovarian, 0.231% (active); with SK-OV-3 ovarian, 62.9%; with IGROV1 ovarian, -44.1% (active); in the experiment with OVCAR-3 ovarian, -78% (active). Moreover, the growth with HS 578T breast was 13.5%.
With `C=C1/C(=C\C=C2/CCC[C@]3(C)[C@@H]([C@H](C)CCCC(C)(C)O)CC[C@@H]23)C[C@@H](OC(=O)CBr)C[C@@H]1O`, the growth was 99.7% in the experiment with SK-MEL-2 melanoma; 52.4% in the experiment with EKVX NSCLC; 85.2% in the experiment with SN12C renal; -100% (active) in the experiment on UO-31 renal; 88.2% with TK-10 renal; -29.7% (active) in the experiment on ACHN renal. Besides, the growth is -30.4% (active) in the experiment on CAKI-1 renal; 86.2% in the experiment on A498 renal; -50.7% (active) in the experiment with CCRF-CEM leukemia; -52.6% (active) in the experiment with MOLT-4 leukemia; -47.3% (active) in the experiment on SR leukemia; -50.7% (active) with RPMI-8226 leukemia. Besides, the growth in the experiment on OVCAR-8 ovarian is 57.3%; in the experiment with OVCAR-5 ovarian, 84.1%; with OVCAR-4 ovarian it was 62.7%; in the experiment on SK-OV-3 ovarian, 108%; in the experiment on IGROV1 ovarian it was -65.5% (active); in the experiment with OVCAR-3 ovarian, -20.1% (active). The growth with HS 578T breast is 66.6%; with NCI/ADR-RES ovarian it was 81.2%.
As for `Cn1cc(-c2ccc3occ(-c4cccc(-c5ccncc5)c4)c3n2)cn1`, the growth in the experiment with SK-MEL-2 melanoma was -1.75% (active); in the experiment on EKVX NSCLC, 30.7%; in the experiment on SN12C renal, 13.1%; in the experiment with UO-31 renal, 11.3%; with TK-10 renal, 9.56% (active); in the experiment with ACHN renal it was 21.9%. The growth with CAKI-1 renal is 12%; with A498 renal, -15.7% (active); in the experiment on CCRF-CEM leukemia it was 10.9%; with MOLT-4 leukemia, 13.2%; in the experiment with SR leukemia, 3.95% (active); in the experiment with RPMI-8226 leukemia, 0.0083% (active). Moreover, the growth in the experiment on OVCAR-8 ovarian was 7.42% (active); with OVCAR-5 ovarian it was 55.4%; in the experiment with OVCAR-4 ovarian it was 36.5%; in the experiment with SK-OV-3 ovarian, 31.8%; in the experiment with IGROV1 ovarian, 15.7%; with OVCAR-3 ovarian, 18.4%. Moreover, in the experiment on HS 578T breast, the growth was -10.7% (active).
On to `COC(=O)c1c(C)nc(C)c2c1C(=O)C(Br)=C(NCCCCO)C2=O`, for which the growth is 64.7% in the experiment on SK-MEL-2 melanoma; 62.2% in the experiment on EKVX NSCLC; 61.7% in the experiment on SN12C renal; 79.7% in the experiment on UO-31 renal; 119% with TK-10 renal; 84.7% in the experiment on ACHN renal. For the same compound, the growth was 70.5% in the experiment on CAKI-1 renal; 115% with A498 renal; 71.8% in the experiment with CCRF-CEM leukemia; 79.5% with MOLT-4 leukemia; 46.4% with SR leukemia; 75.1% in the experiment on RPMI-8226 leukemia. For the same compound, the growth in the experiment on OVCAR-8 ovarian was 57.7%; in the experiment with OVCAR-5 ovarian, 101%; in the experiment with OVCAR-4 ovarian, 38.4%; in the experiment with SK-OV-3 ovarian, 121%; with IGROV1 ovarian it was 52.9%; with OVCAR-3 ovarian, 1.87% (active). Also, the growth in the experiment with HS 578T breast is 87.7%; with NCI/ADR-RES ovarian it was 80%.
As for `COc1ccccc1-c1nc2ccc3[nH]ncc3c2c2c1CCCC2`, the growth with SK-MEL-2 melanoma is 99%; in the experiment on EKVX NSCLC it was 44.3%; with SN12C renal it was 80.5%; with UO-31 renal, 36.3%; with TK-10 renal, 60.4%; in the experiment on ACHN renal, 58.2%. For the same compound, the growth in the experiment with CAKI-1 renal was 21.8%; in the experiment with A498 renal it was 6.87% (active); in the experiment on CCRF-CEM leukemia it was 66.6%; with MOLT-4 leukemia, 42.6%; in the experiment on SR leukemia, 29.1%; in the experiment on RPMI-8226 leukemia it was 68.6%. In addition, the growth is 81.2% with OVCAR-8 ovarian; 103% in the experiment on OVCAR-5 ovarian; 85.6% with OVCAR-4 ovarian; 80.5% in the experiment with SK-OV-3 ovarian; 58.9% in the experiment with IGROV1 ovarian; 114% in the experiment on OVCAR-3 ovarian.
